Percent Effect data for 40 compounds are collected here from ChEMBL document CHEMBL3988442, “University of Dundee, Small-Polar-MMV Screening Library” (2021).

The first test has as its target T1, Aspartate--tRNA(Asp/Asn) ligase (Mycobacterium tuberculosis (strain ATCC 25618 / H37Rv)) (UniProt P9WFW3). Further: in the data most compounds retested in dose-response had high values.
T1 sequence (whole entry): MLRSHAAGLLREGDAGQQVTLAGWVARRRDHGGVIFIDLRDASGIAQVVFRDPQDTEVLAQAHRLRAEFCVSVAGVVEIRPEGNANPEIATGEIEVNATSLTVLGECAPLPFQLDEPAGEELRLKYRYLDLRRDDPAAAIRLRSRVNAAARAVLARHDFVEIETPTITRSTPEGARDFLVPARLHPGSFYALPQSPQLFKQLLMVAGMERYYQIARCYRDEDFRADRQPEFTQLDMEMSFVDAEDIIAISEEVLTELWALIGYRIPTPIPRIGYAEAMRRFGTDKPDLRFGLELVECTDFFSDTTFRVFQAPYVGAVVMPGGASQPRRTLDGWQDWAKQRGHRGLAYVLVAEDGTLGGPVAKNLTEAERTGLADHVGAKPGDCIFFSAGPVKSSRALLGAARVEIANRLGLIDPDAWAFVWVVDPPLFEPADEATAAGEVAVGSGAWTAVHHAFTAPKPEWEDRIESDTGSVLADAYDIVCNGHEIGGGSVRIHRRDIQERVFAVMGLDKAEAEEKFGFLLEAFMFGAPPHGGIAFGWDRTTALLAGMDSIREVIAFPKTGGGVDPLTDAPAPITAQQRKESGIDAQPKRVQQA
The test is described as follows: Assay for Asp RNA synthetase-1 from Mycobacterium tuberculosis. Format: functional. More on the design: scale not given: direction of the effect not stated beside the values. The following applies: 30 µM.
As to `Cc1cc(CNC(=O)N2CCN(c3nc(C)c(C)s3)CC2)no1`, the Percent Effect was -1.96%.

As to `Cc1cnn(CC2CCN(CC(O)COc3ccc(F)cc3)CC2)c1` (stereo not given), the Percent Effect amounted to 1.99%.

Take `CCc1noc(C2CCCCN2C(=O)c2ccoc2C)n1` (stereo not given): the Percent Effect was -4.38%.

Consider `CCN(Cc1ccco1)C(=O)NCc1nnc2n1CCC2`, for which the Percent Effect was 0.859%.

Consider `CCn1ccnc1CN1CCN(Cc2ccc(C#N)cc2)CC1`, for which the Percent Effect was -0.278%.

In the case of `Cc1nn(C)c(N(C)C)c1CNC(C)COc1cccc(F)c1` (stereo not given), the Percent Effect is -0.463%.

For `Cc1nc(CCNC(=O)NCc2ccc(N(C)C)nc2)cs1`, the Percent Effect is -1.75%.

As to `CN(C(=O)Cc1ccc2c(c1)OCCO2)C1CCCC1`, the Percent Effect was -2.52%.

As to `CCOC(=O)C1CCN(C(=O)Cn2ccc3cc(Br)ccc32)CC1`, the Percent Effect was -2.06%.

Consider `CCCc1n[nH]c(C2CN(CCCS(C)(=O)=O)CCO2)n1` (stereo not given), for which the Percent Effect was -3.39%.

For `CC(C)c1nc(CN(C)C2CCN(CCNS(C)(=O)=O)C2)no1` (stereo not given), the Percent Effect is 0.0463%.

For `O=C(NC1CCC1)[C@@H]1CCO[C@@H]2CCN(CCc3ccccc3)C[C@H]21`, the Percent Effect was -2.94%.

On to `COc1cccc(CN2C[C@@H]3COC[C@]3(COCc3ccncc3)C2)c1`, for which the Percent Effect came out at 2.95%.

As for `COc1cccc(CNc2c(C)cnc3c2c(=O)n(C)c(=O)n3C)c1`, the Percent Effect is -3.02%.

As for `CNC(=O)C1(CCCc2ccncc2)CCCN1` (stereo not given), the Percent Effect is 4.78%.

Turning to `O=C(C1CCOCC1)N1C[C@@H]2[C@@H](C1)OCC(=O)N2CC1CC1`, the Percent Effect was 3.77%.

`COCCC(=O)N1CCC2(COCc3c(C)nc(NCC4CC4)nc32)C1` (stereo not given): the Percent Effect stood at 1.96%.

`NCC1Cn2nnc(-c3cccc(F)c3)c2CO1` (stereo not given): the Percent Effect turned out to be 1.16%.

In the case of `c1ccc(NCc2cn3c(n2)CN(Cc2cccnc2)CC3)nc1`, the Percent Effect was -1.64%.

`Cc1nnc2n1CCN(Cc1csc(-c3ccc(F)cc3)n1)C2`: the Percent Effect came out at 2.74%.

With `CCc1noc(C(C)N2CCOCC2)n1` (stereo not given), the Percent Effect was -10.8%.

With `COCCCn1ccnc1-c1cnc(OC)nc1`, the Percent Effect worked out at 2%.

For the compound `CC(=O)N1CCC(C(=O)c2cc(C)cnc2N)CC1`, the Percent Effect was 0.75%.

Regarding `COc1ccc(C2CCCN2C(=O)c2cc3c([nH]c2=O)CCC3)cc1` (stereo not given), the Percent Effect was found to be 3.11%.

`CCc1nnc2n1CCN(CC(=O)Nc1cc(C(C)(C)C)nn1C)C2`: the Percent Effect is 0.589%.

Take `N#Cc1ccc(OCCN2CCc3c(ncn3C3CC3)C2)cc1`: the Percent Effect came out at 1.24%.

In the case of `CNS(=O)(=O)c1ccc(CNC(=O)NCC2CCCO2)cc1` (stereo not given), the Percent Effect was determined as 0.75%.

Consider `Cc1nc(C)n(CC2CCCCN2CC(=O)NC2CCOCC2)n1` (stereo not given), for which the Percent Effect is -4.37%.

Regarding `COCCN1CCN(C(=O)c2ccncc2F)Cc2cccnc21`, the Percent Effect was -0.348%.

Take `Cc1noc(C)c1C(=O)N1CCCC1c1c(C)nn(C)c1Cl` (stereo not given): the Percent Effect was -3.2%.

In the case of `Cc1nnc(C2Cc3ccccc3CN2Cc2ncc(C(C)(C)C)o2)o1` (stereo not given), the Percent Effect was found to be 0.807%.

With `CS(=O)(=O)NCCCNC(=O)c1cccc(-n2cccc2)c1`, the Percent Effect was -2.88%.

For `Cc1noc(C)c1CNc1cc(N2CCCC2CO)ncn1` (stereo not given), the Percent Effect is -7.32%.

`CC1CCN(S(=O)(=O)c2cccn(CC(=O)N3CCOCC3)c2=O)CC1`: the Percent Effect is -4.3%.

In the case of `CC(c1cccnc1)N(C)Cc1csc(-c2ccccn2)n1` (stereo not given), the Percent Effect is -4.49%.

On to `Cc1oncc1C(=O)N1CCC2(CCN(Cc3ccccn3)C2=O)C1` (stereo not given), for which the Percent Effect was -2.39%.

Take `Cc1ncc(CNC(=O)Cc2ccc(Cl)cc2)c(C2CCCN2C)n1` (stereo not given): the Percent Effect turned out to be 0.551%.

Take `Cc1ccc(C(=O)N2CCCC2c2nnc3n2CCCCC3)o1` (stereo not given): the Percent Effect is -0.223%.

With `CC(=O)N1CCC(c2cncc(Oc3ccccc3)n2)CC1`, the Percent Effect was found to be 0.485%.

As to `CN(Cc1nnc(C2CC2)n1C)C1CCN(CCc2cccs2)C1` (stereo not given), the Percent Effect was 1.39%.

In a further test the target is Shiga toxin 2 (Escherichia coli O157:H7) (UniProt P09385+P09386). The test can be described thus: E. coli 0.157:H7 Shiga Toxin SOP - stx2 screening assay. More on the design: scale not given: direction of the effect not stated beside the values. Format: functional. The following applies: 30 µM.
As to `Cc1cc(CNC(=O)N2CCN(c3nc(C)c(C)s3)CC2)no1`, the Percent Effect is 24%.

Regarding `Cc1cnn(CC2CCN(CC(O)COc3ccc(F)cc3)CC2)c1` (stereo not given), the Percent Effect was -53%.

As to `CCc1noc(C2CCCCN2C(=O)c2ccoc2C)n1` (stereo not given), the Percent Effect is -33.6%.

For the compound `CCN(Cc1ccco1)C(=O)NCc1nnc2n1CCC2`, the Percent Effect was -4.02%.

With `CCn1ccnc1CN1CCN(Cc2ccc(C#N)cc2)CC1`, the Percent Effect is -29.2%.

Regarding `Cc1nn(C)c(N(C)C)c1CNC(C)COc1cccc(F)c1` (stereo not given), the Percent Effect is -10.4%.

`Cc1nc(CCNC(=O)NCc2ccc(N(C)C)nc2)cs1`: the Percent Effect is 6.63%.

As to `CN(C(=O)Cc1ccc2c(c1)OCCO2)C1CCCC1`, the Percent Effect was 0.101%.

Take `CCOC(=O)C1CCN(C(=O)Cn2ccc3cc(Br)ccc32)CC1`: the Percent Effect was -21.9%.

`CCCc1n[nH]c(C2CN(CCCS(C)(=O)=O)CCO2)n1` (stereo not given): the Percent Effect was -21.5%.

Take `CC(C)c1nc(CN(C)C2CCN(CCNS(C)(=O)=O)C2)no1` (stereo not given): the Percent Effect is -26.6%.

Regarding `O=C(NC1CCC1)[C@@H]1CCO[C@@H]2CCN(CCc3ccccc3)C[C@H]21`, the Percent Effect is -26.8%.

`COc1cccc(CN2C[C@@H]3COC[C@]3(COCc3ccncc3)C2)c1`: the Percent Effect is 5.94%.

With `COc1cccc(CNc2c(C)cnc3c2c(=O)n(C)c(=O)n3C)c1`, the Percent Effect is -31.1%.

Take `CNC(=O)C1(CCCc2ccncc2)CCCN1` (stereo not given): the Percent Effect was found to be 1.85%.

Take `O=C(C1CCOCC1)N1C[C@@H]2[C@@H](C1)OCC(=O)N2CC1CC1`: the Percent Effect was -0.921%.

For the compound `COCCC(=O)N1CCC2(COCc3c(C)nc(NCC4CC4)nc32)C1` (stereo not given), the Percent Effect was found to be 0.582%.

As for `NCC1Cn2nnc(-c3cccc(F)c3)c2CO1` (stereo not given), the Percent Effect was -69.1%.

`c1ccc(NCc2cn3c(n2)CN(Cc2cccnc2)CC3)nc1`: the Percent Effect was -39.5%.

`Cc1nnc2n1CCN(Cc1csc(-c3ccc(F)cc3)n1)C2`: the Percent Effect was found to be 3.01%.

Consider `CCc1noc(C(C)N2CCOCC2)n1` (stereo not given), for which the Percent Effect came out at 6.48%.

On to `COCCCn1ccnc1-c1cnc(OC)nc1`, for which the Percent Effect was -0.356%.

As to `CC(=O)N1CCC(C(=O)c2cc(C)cnc2N)CC1`, the Percent Effect is -6.78%.

As for `COc1ccc(C2CCCN2C(=O)c2cc3c([nH]c2=O)CCC3)cc1` (stereo not given), the Percent Effect was -10%.

For the compound `CCc1nnc2n1CCN(CC(=O)Nc1cc(C(C)(C)C)nn1C)C2`, the Percent Effect stood at 28.9%.

As to `N#Cc1ccc(OCCN2CCc3c(ncn3C3CC3)C2)cc1`, the Percent Effect was -40.3%.

For `CNS(=O)(=O)c1ccc(CNC(=O)NCC2CCCO2)cc1` (stereo not given), the Percent Effect is 25.4%.

Take `Cc1nc(C)n(CC2CCCCN2CC(=O)NC2CCOCC2)n1` (stereo not given): the Percent Effect is -17.4%.

Turning to `COCCN1CCN(C(=O)c2ccncc2F)Cc2cccnc21`, the Percent Effect is -48.6%.

Take `Cc1noc(C)c1C(=O)N1CCCC1c1c(C)nn(C)c1Cl` (stereo not given): the Percent Effect is -9.41%.

`Cc1nnc(C2Cc3ccccc3CN2Cc2ncc(C(C)(C)C)o2)o1` (stereo not given): the Percent Effect stood at 8.47%.

Turning to `CS(=O)(=O)NCCCNC(=O)c1cccc(-n2cccc2)c1`, the Percent Effect is -28.3%.

`Cc1noc(C)c1CNc1cc(N2CCCC2CO)ncn1` (stereo not given): the Percent Effect is -11.6%.

Turning to `CC1CCN(S(=O)(=O)c2cccn(CC(=O)N3CCOCC3)c2=O)CC1`, the Percent Effect was -33%.

Consider `CC(c1cccnc1)N(C)Cc1csc(-c2ccccn2)n1` (stereo not given), for which the Percent Effect was -14.1%.

Take `Cc1oncc1C(=O)N1CCC2(CCN(Cc3ccccn3)C2=O)C1` (stereo not given): the Percent Effect was -12.9%.

For the compound `Cc1ncc(CNC(=O)Cc2ccc(Cl)cc2)c(C2CCCN2C)n1` (stereo not given), the Percent Effect was 15.8%.

`Cc1ccc(C(=O)N2CCCC2c2nnc3n2CCCCC3)o1` (stereo not given): the Percent Effect was -7.29%.

For `CC(=O)N1CCC(c2cncc(Oc3ccccc3)n2)CC1`, the Percent Effect was found to be 3.32%.

Turning to `CN(Cc1nnc(C2CC2)n1C)C1CCN(CCc2cccs2)C1` (stereo not given), the Percent Effect is -43.7%.
